According to the supplement of paper PMC6555819:

System: VDR:RXRa (NR concentration 270 nM, RXRa partner concentration 90 nM)
Experiment: PBM binding z-score (relative to random genomic background probes); higher = stronger binding; sequences stand for … in GC…GCGATTGACAGCGTAGAATGAAGG
In short: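 Each nuclear receptor dimer, without ligand, was incubated for 1 h on custom Agilent 4×180K protein-binding microarrays. Binding was detected with antibodies against each partner (one per run), and scanned fluorescence was regression-normalized. The binding z-scores are referenced to random human genomic background probes.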

| Sequence | PBM binding z-score |
| --- | --- |
| TGTCAAAGTTCAAAGGTAAAGTAAGTATCCACAC | 4.88 |
| CGAACTAGCTCAGAACAGGACAGTGAAGGATGAT | -0.427 |
| GATACAGGGTCAGCTAGAGGCAAGAGTATGGAAA | 2.63 |
| GGAACGAGGGCATTCGAGTTAATAGCATGGCGAT | 2.35 |
| TGTGCTAGGTCAACGATGGTCAGCTAATCTGCTA | 1.65 |
| ATACCAAGGTGATCGTGAGGTGGTTGATACTAAC | -0.0231 |
| CCTTACGGGTCACGAGGTTATAACACGACGAGCG | 5.28 |
| CCTAGCAGGCCAATCTCGGTCACTCAAGGCTTGA | -0.37 |
| ACTAGCACGCCAAGTTTGGGTCACTCAAACAAAG | 0.247 |
| TCATAAAGGTAAATGCTAGGTGAAAGTCCGATCT | 0.918 |
| CGAACGAGGGCATGAGTAGATAGCAAATGCCGAT | 0.5 |
| TCCTATAGGTAAACAGGTGAAAGTCCGTAAGTTA | 0.775 |
| CCTATTAGTTGACCATAAGGGCAACGGAAGCTCG | 0.803 |
| TAGCCTACGTCATGGGCCAGTATACCACGCGAAC | -0.472 |
| TCTGCTAGGTCAACTATGGTCAGCTAATCTGCTA | 2.12 |
| TCTTGTAGATCACTAGAGGTTAAGAAAGTGCGCT | 2.06 |
| TCTAGTTGGTCAAAGGTCACAGACTCGAAATGCG | 5.45 |
| CGACCTAGGTCAGAACAGGACAGTGAAGGATGAT | 1.05 |
| CCGGCTGGGGCATAAGGTTACCATAAGCCAGCCC | -0.119 |
| CCTACTGGGCCAAAGGTTATTGATTCCAATGCTC | 1.34 |

| Sequence | PBM binding z-score |
| --- | --- |
| TAGCCTAGGTCATTCTGGGGCCAGTATAGAAAGC | 2.88 |
| GCGAATGGGGCATCAGCAGGTTACCATAACTTAA | -0.212 |
| CCCGAAAGGTCGTGCTCAGGTGAGTATACCAAAC | 3.47 |
| ACTTACGGGTCAACGAGGTTGTAGCACGCGTATA | 7.54 |
| ATCTCCAGGTAAAAGTTCAGTGAATCCCGAGGAT | 1.43 |
| TGAATGAGGTTAAAGACCAGGGAACGTGGCGTCG | 1.09 |
| GCTAGCAGGCCATTTGGCTCACTCAATGACGGGC | -0.942 |
| TCATATCGGTAAATGCTAGGTGAAAGTCCGATCT | 0.566 |
| AATACAGGGTCATCGTAGGACAGAGTACGCACAG | 5.5 |
| CCTACTGGGCCATTCAGAGGTCATTCATCATATG | 4.26 |
| GTACCAAGGTGAATAGGTGGTTGATGAGTAGGCG | -0.165 |
| GCTCGGAGGACAAGTTCAGAGCTTTGTCCGTAGA | 0.733 |
| TGTCAAAGTTCAAAGGTAACGTAGGTATCCACAC | 5.15 |
| GATACAGTGTCAGCTAGAGGCCAGAGTATGGAAA | -0.468 |
| GATACAGGGTCTGCTAGAGGCCAGAGTATGGAAA | -0.492 |
| TTACCAAGGTGAGCTGAGGCCGTTGATCCAACTC | 0.537 |
| ACTATTAGTTGAGACGAGGGCAACCGATAGGTTG | 0.889 |
| TCTTGTAGATGAAGCAGGTTAAGAAAGCCTGAGT | 0.456 |
| AGTCAAAGTTCATGTAGGTAACGTAAGATATGCT | 4.84 |
